Screening results deposited in PubChem BioAssay by National Center for Advancing Translational Sciences (NCATS).
Sampled rows, rich in hits. Any-hit rate of the full collection: about 19%.
DT40 TDP1 CPT: qHTS for Inhibitors of human tyrosyl-DNA phosphodiesterase 1 (TDP1): qHTS in cells in presence of CPT | chicken DT40 Tdp1-/-;hTDP1 cells + 20 nM CPT, ATP luminescence, 48 h | Potency, µM (doses to about 46.2 µM), inactives show at the highest dose activity change, negative = growth inhibition, most hits filed as inhibitors | 420,000 tested, 12% active; also: nearly all actives have a fitted effect of over 55% in size
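Chicken DT40 Tdp1-/- cells stably complemented with human TDP1 were seeded at 400 cells/well in medium containing 20 nM camptothecin, exposed to pin-transferred compounds, and grown at 37 °C for at least 48 hr. Viability was read as ATP luminescence.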
KB-V1 MDR tox: qHTS assay for MDR1-selective chemotherapeutics: Primary screen using the drug-selected MDR subline cells KB-V1; KB-V1 MDR cells viability, CellTiter-Glo, 72 h; AID 1347076, 2019; 400,000 tested, 3.4% active; Potency, µM (series often up to 46.1 µM), usual class: cytotoxic; also: nearly all actives have a fitted effect of over 60% in size
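Luminescent ATP read-out (CellTiter-Glo, 10 min) measures survival of drug-selected KB-V1 MDR cells after 72 h, 37 degrees C compound exposure. Medium: phenol-red-free DMEM, 10% FBS. Values from fitted concentration-response curves.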
HT1080-NT tox: qHTS for induction of synthetic lethality in tumor cells producing 2HG: qHTS for the HT-1080-NT fibrosarcoma cell line; HT-1080-NT fibrosarcoma viability, CellTiter-Glo ATP luminescence, 48 h; Potency, µM (highest dose often 46.1 µM), inactives show top-dose activity, negative = less viability, hits mostly cytotoxic; 360,000 tested, 1.6% active;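 also: NT is the 2HG producing partner of a matched IDH1 knockdown line; 0% = DMSO-treated cells and -100% = media-only wells without cells; nearly all actives have a fitted effect of over 55% in size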
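Toxicity toward the 2HG-producing NT line was scored as %Activity, normalised to DMSO and no-cell wells, from CellTiter-Glo luminescence after 48 hours' treatment.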
KB-3-1 tox: qHTS assay for MDR1-selective chemotherapeutics: Primary screen using the parental adenocarcinoma cell KB-3-1; KB-3-1 viability, CellTiter-Glo ATP luminescence, 72 h; Potency, µM (top dose mostly 46.1 µM), hits mostly cytotoxic; 400,000 tested, 1.4% active; also: nearly all actives have a fitted effect of over 60% in size
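Cells are dispensed, compounds pinned in, plates held at 37 °C for 72 h, then CellTiter-Glo is added and luminescence read after 10 minutes. Cell line: parental KB-3-1 in phenol-red-free DMEM, 10% FBS.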
HT1080 IDH1KD tx: qHTS for induction of synthetic lethality in tumor cells producing 2HG: qHTS for the HT-1080-IDH1KD cell line | HT-1080 IDH1 knockdown viability, ATP luminescence, 48 h | Potency, µM (top dose mostly 46.1 µM), inactives show at the top dose activity, negative = toxicity, usual class: cytotoxic | 360,000 tested, 2% active | AID 686971, 2013;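 also: 0% = DMSO wells and -100% = cell-free medium wells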
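IDH1KD HT-1080 cells, 750/well, RPMI + 5% FBS; compound pinned after 2 h settling; 48 h, 37 °C; CellTiter-Glo luminescence; % activity normalised to DMSO and no-cell wells; curves fitted, classed by r2 and efficacy.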
DT40 TDP1 no CPT: qHTS for Inhibitors of human tyrosyl-DNA phosphodiesterase 1 (TDP1): qHTS in cells in absence of CPT | DT40 Tdp1-/- hTDP1 cells, no CPT, ATP luminescence, 48 h | Potency, µM (doses to about 46.2 µM), for inactives: at the highest dose activity change, negative = growth inhibition, usual class: inhibitors | 420,000 tested, 15% active | AID 686978, 2013; also: nearly all actives have a fitted effect of over 55% in size
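Growth kinetics read by CellTiter-Glo luminescence after ≥48 hr at 37 °C. Cells: DT40 Tdp1-/- stably carrying human TDP1, 400 per well, compound exposure in the absence of CPT (DMSO vehicle).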
Starred values were filed as active, the others as inactive; i = inactive; ? = inconclusive; . = no result shown; [ ] = another dose, or the depositor's remark. Calls follow the shape of the dose curve; as a rule, active = well fitted curve in the direction sought with a large enough effect; inconclusive = small, poorly fitted or top-dose-only effect, or another doubt; inactive = no such curve, though single readings can be large; an effect the other way counts as inactive or inconclusive. Unless noted, % is scaled to controls: 0 for no effect and ±100 for the full control effect; potency is read from the fitted curve at half-maximal effect.

SMILES	DT40 TDP1 CPT	KB-V1 MDR tox	HT1080-NT tox	KB-3-1 tox	HT1080 IDH1KD tx	DT40 TDP1 no CPT
CCCOC(C(=O)OC1CCN(C)CC1)(c1ccccc1)c1ccccc1	21.1µM*	.	.	.	.	11.9µM*
CCCN(CCC)CCc1c[nH]c2ccccc12	19.1µM*	.	.	.	.	?
COc1ccc(C)cc1NC1=NC(C)(C)CS1	-0.3%	i	3.0%	i	-0.6%	-16.4%
COC(=O)C1=C(c2ccc(S(C)(=O)=O)cc2)C[C@@H]2CC[C@H]1N2C(=O)NCCNC(C)=O	2.5%	i	13.8%	i	1.6%	.
Cc1ccc(Cn2cc(C=O)c(-c3ccc(C)cc3)n2)cc1	?	16.4µM*	6.9%	i	1.0%	?
CCCCn1c(=O)c(C(=O)NCc2ccccc2OC)c(O)c2ccccc21	?	?	23.3%	23.1µM*	4.2%	?
CN(C)C1(CNC(=O)Nc2ccc(Cl)c(Cl)c2)CCCCC1	?	i	20.6µM*	i	?	?
COC1=CC(=O)OC(CCc2ccc3c(c2)OCO3)C1 (stereo unspecified)	4.0%	?	-3.3%	i	0.3%	-5.8%
COC(=O)c1ccccc1NC(=O)c1cccn(Cc2cccc(Cl)c2)c1=O	?	?	.	i	.	18.4µM*
CCOC(=O)CNC(=O)CNC(=O)C(Cc1ccc(N(CCCl)CCCl)cc1)NC(C)=O (stereo unspecified)	1.3µM*	i	1.2%	i	-2.0%	1.64µM*
O=C(CCCOc1ccc(Cl)cc1Cl)Nc1cc(S(=O)(=O)N2CCOCC2)ccc1N1CCOCC1	?	6.51µM*	-13.5%	i	-3.2%	?
CN1Cc2ccccc2[C@@H]2c3cccc4[nH]cc(c34)C[C@H]21	5.17µM*	.	.	.	.	5.8µM*
Cc1ccccc1N1CCN(C2CCCN(C(=O)Cc3c(C)noc3C)C2)CC1 (stereo unspecified)	-5.7%	.	-3.1%	.	-1.9%	-5.4%
COc1ccccc1NC(=O)Cn1c(=O)oc2cc(S(=O)(=O)N3CCCC3)ccc21	-6.8%	?	-0.7%	i	0.6%	?
Cc1c(C(=O)C(=O)N2CCOCC2)c2ccccc2n1Cc1ccccc1	11.4%	i	-2.5%	i	1.6%	0.4%
COc1cccc(NC2=NCCCS2)c1	12.1%	i	1.3%	i	-0.5%	20.8%
CCOC(=O)c1cc(CC)sc1/N=C/c1c(O)[nH]c(=S)[nH]c1=O	-12.9%	i	-5.7%	i	-8.4%	-29.0%
Cc1cc(C)cc(OCC(=O)Nc2ccc(Cl)cc2C(=O)c2ccccc2)c1	-5.4%	.	.	.	.	0.4%
Cc1cc(/C=C/c2cccc3sc(C)[n+](CCCCI)c23)ccc1N(CCCl)CCCl	2µM*	i	.	i	.	1.58µM*
O=c1c2ccccc2nc(-c2ccoc2)n1-c1ccccc1Cl	20.6µM*	16.4µM*	-18.2%	?	?	16.4µM*
CCOc1cc2[nH]c(=O)n(CCCC(=O)N3CCN(c4cccc(Cl)c4)CC3)c(=O)c2cc1OCC	5.8µM*	?	.	i	.	3.26µM*
O=c1[nH]c2ccccc2n1C1CCN(C(c2ccnc3ccccc23)c2nnnn2-c2ccc3c(c2)OCCO3)CC1 (stereo unspecified)	5.17µM*	?	?	?	16.4µM*	9.2µM*
O=C1NC(=O)N(c2ccccc2)C(=O)/C1=C\c1ccccc1[N+](=O)[O-]	23.1µM*	i	-1.1%	i	5.0%	-24.2%
COC(=O)C1=C(c2ccc(OC)c(OC)c2)C[C@@H]2CC[C@H]1N2C(=O)NCC1CC1	-7.2%	i	3.9%	i	1.4%	-4.1%
CC(C)C1CN1CC(O)Cn1ccnc1[N+](=O)[O-] (stereo unspecified)	18.4µM*	i	?	i	?	?
COC(=O)C1=C(c2cccc(NC(C)=O)c2)C[C@@H]2CC[C@H]1N2C	-1.2%	i	15.6%	i	11.9%	-7.0%
Nc1c(C(=O)Nc2ccc(Cl)cc2)sc2nc3c(cc12)N1CCC3CC1	?	7.31µM*	.	i	.	16.4µM*
CCN(CC)c1ccc(/C=C/[N+](=O)[O-])cc1	?	?	?	?	16.4µM*	16.4µM*
